Sm TGR block = S. mansoni TGR enzyme inhibition; Q962Y6; purified TGR, DTNB reduction, TNB absorbance 405 nm; Potency, µM (doses to about 114 µM), for inactives: at the top dose activity change, negative = inhibition, usual class: inhibitors; 3% of 360,000 active; further: on the % scale 0 is the no-effect control and ±100 the full control effect; nearly all actives have a fitted effect of over 60% in size
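Kinetic colorimetric format: TGR-catalysed, NADPH-driven DTNB reduction monitored via TNB absorbance. Enzyme dispensed at 20 nM; compound exposure 15 min at room temperature before reaction start.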
Pf growth 96h = P. falciparum growth inhibition at 96 hour, primary screen for plastid delayed-death inhibitors; P. falciparum luciferase reporter growth, 96 h; AID 504834; 6.9% of 320,000 active; Potency, µM (titrated, usually from 28.7 µM), inactives show at the highest dose activity change, negative = inhibition, actives largely listed as inhibitors; further: on the % scale 0 is the no-effect control and ±100 the full control effect
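Two-generation exposure (96 h) targets delayed-death phenotype. Reporter parasites carrying integrated firefly luciferase, in red cells at 2% hematocrit and 0.05% parasitemia final, kept at 37 C, 5% CO2; luminescence loss indicates inhibition.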
Pf growth 48h = P. falciparum growth inhibition at 48 hours (one generation); AID 504832; Potency, µM (titrated, usually from 28.7 µM), for the others: at the top dose activity change, negative = inhibition, most hits filed as inhibitors; 5.9% of 310,000 active; P. falciparum luciferase growth in erythrocytes, 48 h; further: on the % scale 0 is the no-effect control and ±100 the full control effect
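Erythrocytes infected with P. falciparum carrying an integrated firefly luciferase reporter (2% hematocrit, 0.1% parasitemia final) were exposed to compounds in RPMI 1640 with 0.5% Albumax at 37 C, 5% CO2. Growth inhibition was scored as reduced luminescence.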
SARS PLpro yeast = inhibitors of SARS-CoV papain-like protease in yeast; S. cerevisiae expressing SARS-CoV PLpro, growth rescue; Potency, µM (top dose mostly 32.9 µM), for the others: at the highest dose activity, positive = growth rescue, actives largely listed as activators; 0.19% of 330,000 active; AID 485353; calls by dose curve; further: 0% is about no effect; nearly all actives have a fitted effect of over 55% in size
An asterisk follows results filed as active; i = inactive; ? = inconclusive; nt = no result shown. Only some compounds are listed: those with a hit (about 12% of all), similar ones and a draw of the others. Unless noted, the call rests on the fitted dose curve; in most records, active means well fitted curve in the direction sought with a large enough effect; inconclusive means small, poorly fitted or top-dose-only effect, or another doubt; inactive means no such curve, though single readings can be large; an effect the other way counts as inactive or inconclusive. Potency means the concentration at half of the fitted maximal effect.

SMILES | Sm TGR block | Pf growth 96h | Pf growth 48h | SARS PLpro yeast
CCC(C)NC(=O)Cn1c(=O)n(CCCCCC(=O)NCc2ccccc2Cl)c(=O)c2sccc21 (stereo not drawn) | -10.7% | nt | nt | nt
COc1cc(NS(C)(=O)=O)ccc1Nc1c2ccccc2nc2ccccc12 | -19.0% | 0.928µM* | 1.04µM* | nt
COc1ccc(Cl)cc1-n1c(C)ccc1C | 50.1µM* | 30.5% | -27.0% | 0.2%
O=C(CN1C(=O)C2CC=CCC2C1=O)Nc1ccc(Br)cc1 (stereo not drawn) | -3.6% | 41.2% | 13.7% | ?
CC(=O)NCc1ccc(C(=O)CSc2nnc(C3CC3)n2C2CC2)cc1 | -21.6% | -19.1% | 8.8% | 1.1%
CCSc1nc(O)c(C2OC(=O)c3c2ccc(OC)c3OC)c(=O)n1-c1ccccc1 (stereo not drawn) | 7.08µM* | -2.9% | nt | 6.2%
C#CCOCCOCCOCCNc1nc(N2CCN(C(=O)CCCCCCCCCCNC(=O)[C@H]([C@@H](C)CC)n3cc(CCCCCN)nn3)CC2)nc(N2CCN(C(=O)CCCCCCCCCCNC(=O)[C@@H]([C@H](C)CC)n3cc(CCCCCN)nn3)CC2)n1 | -33.6% | ? | 3.29µM* | 2.1%
CC1CCC(NC(=O)COC(=O)c2cccnc2Cl)CC1 (stereo not drawn) | 2.3% | 12.6% | ? | 1.5%
CN1C(=O)C2(Nc3ccccc3-c3nc4ccccc4n32)c2ccccc21 (stereo not drawn) | -0.7% | -7.6% | 8.28µM* | 0.1%
O=C(C1CCN(S(=O)(=O)c2ccc(F)cc2)CC1)N1CCOCC1 | 2.5% | 7.38µM* | 11.0% | 5.2%
COc1ccc(C2CC(=O)N3CN(C4CCCCC4)CSC3=C2C#N)cc1 (stereo not drawn) | 7.94µM* | nt | nt | nt
COc1ccccc1OCCSc1nc2ccccc2n1CC(=O)N1CCOCC1 | -8.0% | nt | nt | nt
COC(=O)c1cn[nH]c1NC(=S)Nc1ccc(C)cc1Cl | -24.2% | i | 121.4% | -6.2%
CCn1ccnc1CN1CCCCC1C(=O)Nc1ccc(Oc2cccnc2)cc1 (stereo not drawn) | 4.5% | 19.0% | ? | 6.8%
CC(C)Oc1ccc(C(=O)NCC(=O)N2CCN(S(=O)(=O)/C=C/c3ccccc3)CC2)cc1 | 8.4% | ? | 14.7µM* | -5.6%
COc1cc(NC(=O)Cn2c(=O)n(CC(=O)NCCc3ccc(OC)c(OC)c3)c(=O)c3sccc32)cc(OC)c1 | 2.4% | nt | nt | nt
CC(C)Sc1nc2ccccc2n2cnnc12 | 25.8% | ? | 12.3% | -6.9%
COC(=O)CCc1c(C)c(C(=O)c2cc(OC)c(OC)c(OC)c2)c2ccccn12 | -35.1% | ? | 10.4µM* | -4.1%
CC(=O)OCCNC(=O)c1cc2ccccc2oc1=O | -13.9% | 1.65µM* | 13.0% | 6.1%
CC(NC(=O)Cn1cccc1)c1ccccc1 (stereo not drawn) | -21.3% | 36.0% | 31.3% | 0.6%
CCc1cc(=O)oc2c3c(cc(OCC(=O)Nc4cccnc4)c12)OC(C)(C)CC3 | 9.4% | 2.94µM* | 2.08µM* | -14.1%
CCCOc1ccc(C2NC(=O)NC2=O)cc1 (stereo not drawn) | -3.5% | ? | -8.9% | 10.3%
O=c1cc(-c2ccccc2)n2c(SCc3ccccc3Cl)nnc2[nH]1 | -1.4% | nt | nt | nt
CC(C)CCn1c(=O)c2sccc2n2c(CCCC(=O)NC(C)c3ccccc3)nnc12 (stereo not drawn) | 2.7% | nt | nt | nt
O=S(=O)(c1ccc(Cl)cc1)N1CCN(C(=S)Nc2ccc(F)c(Cl)c2)CC1 | -12.5% | 0.5% | 0.657µM* | -3.2%
SMILES | Sm TGR block | Pf growth 96h | Pf growth 48h | SARS PLpro yeast
Nc1nc(Nc2ccccc2)nc2ccccc12 | 2.5% | ? | 3.29µM* | -17.3%
CCOc1ccc(NC(=O)CSc2nnc(C)n2C2CC2)cc1S(=O)(=O)N1CCCC1 | -1.2% | ? | ? | -0.4%
CCCCCCSc1cc(-c2nc3cc(C)ccn3c2NC2CCCCC2)ccc1OC | 2.0% | 8.28µM* | 7.38µM* | -3.1%
C/C=C/c1ccc(OCC(=O)Nc2cc(Cl)ccc2-n2cncn2)c(OC)c1 | 2.3% | 11.7µM* | ? | -8.8%
C[C@@]12C(=O)Nc3cc(Cl)ccc3C(=O)N1[C@H]1c3cc(Cl)ccc3OC[C@@H]1[C@@H]2c1ccccc1 | nt | nt | nt | -13.6%
CC(=O)Oc1cccc(C)c1 | nt | -0.9% | -2.5% | nt
OCCC1CN(Cc2cnc(-c3ccc(Cl)cc3)nc2)CCN1C1CCCCC1 (stereo not drawn) | 1.0% | 8.2% | 10.4µM* | -0.4%
Cc1ccc(C)c(N2CCN(S(=O)(=O)c3ccc(-c4cnc(C5CC5)o4)cc3)CC2)c1 | 1.7% | nt | nt | nt

Compound activity: PubChem, National Center for Advancing Translational Sciences (NCATS)
